About 79,000 compounds went through this panel and 15% of them were active in at least one assay; those are over-represented in the sample as a whole. Values without a mark were called inactive. Activity calls are given as the source filed them. Cut-off read from the data, not from the text of the source: active = growth inhibition above about 70%; inactive = the rest.

The first assay is described as follows: NCI Yeast Anticancer Drug Screen. Data for the sgs1 mgt1 strain (AID 161).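 Note: 0% = growth of cultures given vehicle only.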 To be noted: S. cerevisiae sgs1 mgt1 strain, at 50.0 µM, stronger effect = higher value. Summed up: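 Compounds are added to genetically altered yeast, and growth is compared with cultures given vehicle alone to give percent inhibition.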
In the case of `O=C(O)C(CO)N=Cc1nc(-c2ccccc2)oc1O` (stereo not drawn), the growth inhibition was 12.4%.

As for `CC(C)[C@@H]1CC[C@@H](C)C[C@H]1N`, the growth inhibition was -8.85%.

With `CCOC(=O)Cn1c(C(F)(F)F)nc2nc(Cl)c(Cl)nc21`, the growth inhibition was -33.5%.

On to `COc1ccccc1NC(=O)C1=C(C)NC(C)=C(C(=O)Nc2ccccc2OC)C1c1ccccc1Cl`, for which the growth inhibition is 3.85%.

The nature of the next assay: NCI Yeast Anticancer Drug Screen. Data for the cln2 rad14 strain (AID 165).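 Note: 0% = growth equal to vehicle treated cultures.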 Particulars: S. cerevisiae cln2 rad14 strain, at 50.0 µM, stronger effect = higher value. Summed up:
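Growth inhibition, relative to vehicle-treated controls, is the read-out. The test organism is a yeast strain with defined genetic alterations, cln2 rad14.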
Regarding `CN1CCCCCCCC(=O)C(OC(=O)c2ccc([N+](=O)[O-])cc2)CCCCCCC1` (stereo not drawn), the growth inhibition was 9.85%.

`CN(C)Cc1c[nH]c2nc[nH]c(=O)c12`: the growth inhibition is 6%.

As for `Cc1ccc2cc(N)ccc2c1`, the growth inhibition is -9.85%.

As for `S=C(NCCS)Nc1ccccc1`, the growth inhibition is -46.6%.

As for `O=C(O)CN(CC(=O)O)CC(=O)O`, the growth inhibition was -11.8%.

In the case of `CC(C)=C1CCC/C1=N\Nc1ccc([N+](=O)[O-])cc1[N+](=O)[O-]`, the growth inhibition was -25.8%.

With `CCCC(=O)NC(NC1CCCCC1)(C(=O)OCC)C(F)(F)F` (stereo not drawn), the growth inhibition was 18.4%.

For `O=S(=O)(O)c1cc2c3ccccc3ccc2c2ccccc12`, the growth inhibition is -15.5%.

As to `NC(=S)NNc1ccccc1`, the growth inhibition is -6.7%.

For `Cc1cc(N(CCC#N)CCC#N)ccc1/C=C(\NC(=O)/C=C/c1ccccc1)NC(=O)Nc1ccc(Cl)cc1`, the growth inhibition is 10.8%.

In the case of `O=C(/C(=C\c1ccc(Cl)cc1)c1ccccc1)c1ccccc1`, the growth inhibition is 5.95%.

With `COCCOCc1nc(C#N)c(N)o1`, the growth inhibition was 13.8%.

Take `C/C(=N\NC(=O)c1ccncc1)c1cccc(Br)c1`: the growth inhibition was 6.6%.

As for `c1ccc(CNC2CC3CCC2C3)cc1` (stereo not drawn), the growth inhibition is -5.15%.

`CCOC(=O)C1C=NC([N+](=O)[O-])=C1Br` (stereo not drawn): the growth inhibition was -4.25%.

Take `Clc1ccc(Nc2ncco2)cc1Cl`: the growth inhibition was -0.8%.

On to `O=[N+]([O-])c1nccn1CCC[n+]1ccc2ccccc2c1`, for which the growth inhibition was -2%.

For the compound `CCCCCCCCCCCCCCCc1c(NC(C)(CC)[P+](=O)O)c(=O)n(C)n1C` (stereo not drawn), the growth inhibition was -29.9%.

`C=CCCCCCCCCCCCCCCC`: the growth inhibition is 5.3%.

As for `CCOc1cc2c(cc1Cc1ccc3c(c1)OCO3)OCO2`, the growth inhibition was -12.1%.

As for `Cc1ccc(S(=O)(=O)C2(NC(=O)C3CC3)CC2)cc1`, the growth inhibition was -11.1%.

With `CCCCCCCCCC(O)CCCC(O)C(O)CCCCCCC(=O)O` (stereo not drawn), the growth inhibition is 17.5%.

`Cc1ccc2[nH]c(=S)[nH]c(=S)c2c1`: the growth inhibition is -19.8%.

Turning to `CC(C)(Cl)C1CCC(CC(Cl)(Cl)Cl)CC1` (stereo not drawn), the growth inhibition is -26.9%.

Consider `O=C(NCC1CC1)NC(=O)c1ccccc1F`, for which the growth inhibition is 16.6%.

As to `Cc1ccc(NC(=O)c2ccc(C)c(N)c2)c(C)c1`, the growth inhibition is -9.7%.

For `O=C(C[n+]1ccccc1-c1ccccn1)c1ccc(-c2ccccc2)cc1`, the growth inhibition is -14.7%.

In the case of `NCc1ccccc1[N+](=O)[O-]`, the growth inhibition was -1.6%.

With `CCOC(=O)C1Cc2ccccc2OC1=O` (stereo not drawn), the growth inhibition is 12.8%.

For `O/N=C1\CC2(N3CCOCC3)CCC1(c1ccccc1)CC2`, the growth inhibition was 20.9%.

For the compound `O=[N+]([O-])c1ccc(Cl)c(C=NC23CC4CC(CC(C4)C2)C3)c1`, the growth inhibition was -9.3%.

`O=c1[nH]cnc2c1ncn2C1CCC(CO)O1` (stereo not drawn): the growth inhibition was -0.1%.

For the compound `O=C(/C=C/c1ccccc1)CC(=O)c1ccccc1.O=C(/C=C/c1ccccc1)CC(=O)c1ccccc1.[Cu]`, the growth inhibition is -35.8%.

Turning to `COc1cc(Cl)ccc1NC(=O)Oc1ccc(-c2ccccc2)cc1Cl`, the growth inhibition was 99% (active).

Regarding `S=c1sc2c(Cl)ncnc2n1-c1ccccc1`, the growth inhibition was 11.8%.

As for `CCCOC(=O)C(OC(=O)c1ccccc1)C(OC(=O)c1ccccc1)C(=O)OCCC` (stereo not drawn), the growth inhibition was -10.9%.

As to `O=C(O)C(CO)N=Cc1nc(-c2ccccc2)oc1O` (stereo not drawn), the growth inhibition was 9.25%.

Turning to `CC(C)[C@@H]1CC[C@@H](C)C[C@H]1N`, the growth inhibition is -35.5%.

Regarding `CCOC(=O)Cn1c(C(F)(F)F)nc2nc(Cl)c(Cl)nc21`, the growth inhibition was -94.9%.

Regarding `COc1ccccc1NC(=O)C1=C(C)NC(C)=C(C(=O)Nc2ccccc2OC)C1c1ccccc1Cl`, the growth inhibition is 17.9%.

The next assay is described as follows: NCI Yeast Anticancer Drug Screen. Data for the bub3 strain (AID 167). To be noted: S. cerevisiae bub3 mutant strain, at 50.0 µM, stronger effect = higher value. The method, boiled down: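 Screening used yeast with an engineered genetic alteration affecting cell cycle control. Compound-exposed cultures were compared with vehicle cultures, and reduced growth was taken as inhibition.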
With `CN1CCCCCCCC(=O)C(OC(=O)c2ccc([N+](=O)[O-])cc2)CCCCCCC1` (stereo not drawn), the growth inhibition is 1.55%.

Consider `CN(C)Cc1c[nH]c2nc[nH]c(=O)c12`, for which the growth inhibition is -9.5%.

For the compound `Cc1ccc2cc(N)ccc2c1`, the growth inhibition was 20.1%.

Turning to `S=C(NCCS)Nc1ccccc1`, the growth inhibition was 41.8%.

With `O=C(O)CN(CC(=O)O)CC(=O)O`, the growth inhibition was -17.1%.

Take `CC(C)=C1CCC/C1=N\Nc1ccc([N+](=O)[O-])cc1[N+](=O)[O-]`: the growth inhibition is 4.6%.

For `CCCC(=O)NC(NC1CCCCC1)(C(=O)OCC)C(F)(F)F` (stereo not drawn), the growth inhibition was -7.25%.

As to `O=S(=O)(O)c1cc2c3ccccc3ccc2c2ccccc12`, the growth inhibition is -1.35%.

Turning to `NC(=S)NNc1ccccc1`, the growth inhibition was -2.6%.

Regarding `Cc1cc(N(CCC#N)CCC#N)ccc1/C=C(\NC(=O)/C=C/c1ccccc1)NC(=O)Nc1ccc(Cl)cc1`, the growth inhibition was 12.5%.

Regarding `O=C(/C(=C\c1ccc(Cl)cc1)c1ccccc1)c1ccccc1`, the growth inhibition is -23.4%.

For the compound `COCCOCc1nc(C#N)c(N)o1`, the growth inhibition was -24%.

For the compound `C/C(=N\NC(=O)c1ccncc1)c1cccc(Br)c1`, the growth inhibition was 5.35%.

In the case of `c1ccc(CNC2CC3CCC2C3)cc1` (stereo not drawn), the growth inhibition is -16.4%.

Consider `CCOC(=O)C1C=NC([N+](=O)[O-])=C1Br` (stereo not drawn), for which the growth inhibition is 18.4%.

For `Clc1ccc(Nc2ncco2)cc1Cl`, the growth inhibition was 1.1%.

As for `O=[N+]([O-])c1nccn1CCC[n+]1ccc2ccccc2c1`, the growth inhibition is -13.8%.

`CCCCCCCCCCCCCCCc1c(NC(C)(CC)[P+](=O)O)c(=O)n(C)n1C` (stereo not drawn): the growth inhibition is -12.2%.

For `C=CCCCCCCCCCCCCCCC`, the growth inhibition was -31.9%.

On to `CCOc1cc2c(cc1Cc1ccc3c(c1)OCO3)OCO2`, for which the growth inhibition is 4.35%.

Consider `Cc1ccc(S(=O)(=O)C2(NC(=O)C3CC3)CC2)cc1`, for which the growth inhibition was -30.7%.

For the compound `CCCCCCCCCC(O)CCCC(O)C(O)CCCCCCC(=O)O` (stereo not drawn), the growth inhibition is -3.05%.

Take `Cc1ccc2[nH]c(=S)[nH]c(=S)c2c1`: the growth inhibition is -33.2%.

For the compound `CC(C)(Cl)C1CCC(CC(Cl)(Cl)Cl)CC1` (stereo not drawn), the growth inhibition was 11.9%.

Consider `O=C(NCC1CC1)NC(=O)c1ccccc1F`, for which the growth inhibition was -10.6%.

Consider `Cc1ccc(NC(=O)c2ccc(C)c(N)c2)c(C)c1`, for which the growth inhibition was -25.1%.

Turning to `O=C(C[n+]1ccccc1-c1ccccn1)c1ccc(-c2ccccc2)cc1`, the growth inhibition is 1%.

Take `NCc1ccccc1[N+](=O)[O-]`: the growth inhibition was 3.5%.

In the case of `CCOC(=O)C1Cc2ccccc2OC1=O` (stereo not drawn), the growth inhibition was 9.55%.

Regarding `O/N=C1\CC2(N3CCOCC3)CCC1(c1ccccc1)CC2`, the growth inhibition was 38%.

With `O=[N+]([O-])c1ccc(Cl)c(C=NC23CC4CC(CC(C4)C2)C3)c1`, the growth inhibition was -22.9%.

With `O=c1[nH]cnc2c1ncn2C1CCC(CO)O1` (stereo not drawn), the growth inhibition was 1.85%.

In the case of `O=C(/C=C/c1ccccc1)CC(=O)c1ccccc1.O=C(/C=C/c1ccccc1)CC(=O)c1ccccc1.[Cu]`, the growth inhibition was -2.45%.

Regarding `COc1cc(Cl)ccc1NC(=O)Oc1ccc(-c2ccccc2)cc1Cl`, the growth inhibition was 99.2% (active).

Regarding `S=c1sc2c(Cl)ncnc2n1-c1ccccc1`, the growth inhibition is 9.7%.

Consider `O=C(O)C(CO)N=Cc1nc(-c2ccccc2)oc1O` (stereo not drawn), for which the growth inhibition was -6.25%.

In the case of `CC(C)[C@@H]1CC[C@@H](C)C[C@H]1N`, the growth inhibition was 3.95%.

For `CCOC(=O)Cn1c(C(F)(F)F)nc2nc(Cl)c(Cl)nc21`, the growth inhibition was -19.9%.

In the case of `COc1ccccc1NC(=O)C1=C(C)NC(C)=C(C(=O)Nc2ccccc2OC)C1c1ccccc1Cl`, the growth inhibition is -6.45%.

The values are drawn from PubChem BioAssay (NCI).
